RecA splice inh: inhibitors of M. tuberculosis RecA intein splicing; 290,000 tested, 0.75% active; AID 2221; inhibition, % (test concentration not listed); P9WHJ3; cell-free RecA intein splicing, fluorescence; in the data active = inhibition above about 30%;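 also: 0% = vehicle wells and 100% = reference inhibitor control wells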
CCHFV vOTU inh: blocks the CCHF virus ovarian tumor domain protease; CCHFV vOTU protease, Pep-AMC fluorescence; inhibition, % at 11.5 µM; 370,000 tested, 0.55% active; AID 651958; in the data active = inhibition above about 30%; also: 0% = vehicle wells with enzyme and 100% = no enzyme wells
GDH-TPI counter-1: inhibits GDH-TPI coupling enzymes, artifact for Mtb FBA screen | inhibition, % at 4.8 µM | AID 588335 | 360,000 tested, 1.2% active | GDH-TPI coupled enzyme counterscreen, NADH absorbance; in the data active = inhibition above about 30%;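 also: 0% = DMSO wells and 100% = wells lacking the enzyme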
FBA Mtb inh: Mtb fructose-bisphosphate aldolase inhibition; P9WQA3; purified M. tuberculosis FBA, fluorescence read-out; inhibition, % at 1 µM; 360,000 tested, 2.3% active;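 also: 0% = vehicle and 100% = reference inhibitor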
Mtb betalactam: beta-lactam sensitization of Mtb H37Rv. M. tuberculosis H37Rv growth with meropenem, percent inhibition. inhibition, % at 25 µM. 330,000 tested, 0.27% active; call rule not given here;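 also: growth measured after seven days incubation then overnight dye step; 0% = bacteria only wells and 100% = bacteria with antibiotic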
Mtb FBA confirm: confirmation of M. tuberculosis fructose-bisphosphate aldolase inhibitors. shares compounds with FBA Mtb inh. purified M. tuberculosis FBA, fluorescence read-out. inhibition, % at 1 µM. 5,600 tested, 78% active. AID 651616;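 also: 0% = vehicle wells and 100% = reference inhibitor wells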
GDH-TPI counter-2: GDH-TPI inhibition counter-screen for FBA inhibitors. shares compounds with FBA Mtb inh. GDH-TPI coupled enzyme counterscreen, fluorescence. inhibition, % at 1 µM. 5,600 tested, 81% active. AID 652141; in the data active = inhibition above about 10%
Numbers without * were called inactive; / = not tested or not shown; + = active, no number. In the library only some 4.2% were active in any assay of this set; here they are far more common. Rule as the data show it, unless noted: active = inhibition above about 27%; inactive = the rest.

SMILES | RecA splice inh | CCHFV vOTU inh | GDH-TPI counter-1 | FBA Mtb inh | Mtb betalactam | Mtb FBA confirm | GDH-TPI counter-2
COc1cccc(NC(=O)n2ccc3ccc(-c4ccc5cc[nH]c5c4)cc32)c1 | / | 4 | / | / | / | / | /
C[C@H]1CCCN1c1ccc2c(c1)O[C@H]1CCN(C1)S2(=O)=O | / | 0 | / | / | / | / | /
N#Cc1ccc(CCc2ccccc2)[nH]c1=O | / | -7 | 17 | 31* | / | 2 | 0
CCCCCc1cc(=O)oc2c(C(CCN3CCCCC3)c3ccc(OC)cc3)c(OC)cc(OC)c12 (stereo unspecified) | 23 | -5 | 9 | 4 | 100 | / | /
Cc1cccc(Cn2c(-c3ccc[nH]c3=O)nc3ccccc32)c1 | 1 | -73 | 12 | 101* | -5 | + | +
COC(=O)[C@H]1C[C@@]2(N3CCCC3)c3ccccc3N[C@H]2N1S(=O)(=O)c1ccc([N+](=O)[O-])cc1 | / | 0 | / | / | / | / | /
CCOc1ccc(Nc2oc(-c3cccs3)nc2C#N)cc1 | 0 | 17 | 18 | 13 | -3 | / | /
COc1ccc(NC(=S)NN2C(C)CCCC2C)cc1 (stereo unspecified) | 2 | -19 | 1 | -1 | -7 | / | /
CSc1ncc(C(=O)Nc2cccc(S(N)(=O)=O)c2)n1-c1ccccc1 | / | -12 | -3 | 39* | 2 | 168* | 132*
COc1ccc2oc(=O)c(-c3nnc(N)s3)cc2c1 | -1 | -20 | 14 | 7 | 45 | / | /
N=c1c(C(=O)NCc2ccc3c(c2)OCO3)cc2c(=O)n3ccccc3nc2n1Cc1cccnc1 | -35 | -4 | 5 | 3 | -4 | / | /
COc1ccc(CN(CCN2CCOCC2)C(=O)c2cccc(F)c2)cc1OC | / | -7 | / | / | / | / | /
CCN1CCN(C(c2cc3cc4c(cc3[nH]c2=O)OCO4)c2nnnn2C(C)(C)CC)CC1 (stereo unspecified) | -7 | -90 | 32* | 94* | -6 | 9 | 1
C[C@@H]1CN([C@H](C)CO)C(=O)c2cc(/C=C/c3ccccc3)cnc2O[C@H]1CN(C)C(=O)NC1CCCCC1 | / | -32 | 12 | 60* | / | 75* | 70*
COc1ccc2[nH]c3c(c(=O)c2c1)CCCC3 | / | -25 | / | 30* | / | + | 153*
Cn1c(N)c(S(=O)(=O)c2ccc(Br)cc2)c2nc3ccccc3nc21 | -1 | -95 | 29 | 107* | 0 | 19 | 18*
CC(C)CN1C(=O)C[C@]2(C(=O)N(C)c3ccc(NC(=O)C(C)(C)C)cc32)C1c1ccccc1 (stereo partly specified) | / | 0 | / | / | / | / | /
O=C(NC1CCCCN(Cc2ccc(Cl)cc2)C1=O)c1c(F)cccc1F (stereo unspecified) | / | 0 | / | / | / | / | /
CNC(=S)N(CCO)Cc1cc2cc3c(cc2[nH]c1=O)OCCO3 | -1 | -22 | 12 | 16 | 2 | / | /
Cc1cc(N2CCOCC2)nc2ccc(NC(=O)CCC(=O)N3CCCC(C)C3)cc12 (stereo unspecified) | 1 | -80 | 15 | 54* | 2 | 114* | 84*
COCCNC(=O)c1c(N)n(CCC2=CCCCC2)c2nc3ccccc3nc12 | -165 | -51 | 13 | 54* | 0 | 77* | 56*
COc1ccc(C2=C(N)c3ccccc3C2=O)cc1 | 2 | / | 11 | 0 | 1 | / | /
Nc1nc(-c2ccc(-c3ccccc3)cc2)cs1 | 5 | -1 | 3 | 33* | 55 | + | +
O=C(Nc1ccccc1)Nc1nc2ncccn2c1-c1ccc(F)c(F)c1 | / | -10 | / | / | / | / | /
c1csc(Cn2c(-c3cccs3)nc3ccccc32)c1 | -2 | -7 | 34* | 63* | 6 | 25 | 28*
SMILES | RecA splice inh | CCHFV vOTU inh | GDH-TPI counter-1 | FBA Mtb inh | Mtb betalactam | Mtb FBA confirm | GDH-TPI counter-2
Cc1cc(Br)cn2c(Cc3ccccc3C(F)(F)F)c(-c3ccccc3)nc12 | / | 3 | / | / | / | / | /
Cc1ccc(NC2=C(Cl)C(=O)c3ccccc3C2=O)cc1 | 4 | -5 | 12 | 0 | 10 | / | /
Cc1cc2[nH]c(=O)c(=O)[nH]c2cc1S(=O)(=O)NCc1ccccc1 | -1 | -15 | 7 | 33* | 0 | 72* | 65*
O=C(c1ccc2c3c(cccc13)CC2)C1CCCN(C(=O)c2cc[n+]([O-])cc2)C1 (stereo unspecified) | -1 | -13 | 6 | 19 | 0 | / | /
COc1cccc(CNC(=S)Nc2ccc3c(c2)c(=O)n(C)n3Cc2ccc(F)cc2)c1 | / | -50 | 3 | 29* | / | 130* | 94*
O=C(CCCN1C(=O)c2cccc3cccc(c23)C1=O)NC1CCS(=O)(=O)C1 (stereo unspecified) | -2 | -14 | 9 | 40* | -7 | 56* | 57*
